Drawing on PubChem BioAssay, this text covers composite z-score, composite Z-score and z-score for five compounds.

The target of one test is Albumin (Bos taurus) (UniProt P02769). The test can be described thus: bovine serum albumin binders on microarray, profiling panel, artefact control for SMM control protein annotation, biochemical, small-molecule microarray, Alexa647 label, 635/667 nm fluorescence (AID 1118).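 Also: score merges 667 nm emission intensity and signal-to-noise per printed compound spot.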 Particulars: BSA-A647 binding, fluorescence 635 nm, higher = more signal.
A short description of test [1]: small-molecule microarray binders of probe aXIP, primary screen, biochemical, NeuroSMM set, 635/667 nm fluorescence (AID 1119).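 Also: probe is the protein aXip251-270 applied at 1 µg/mL to compound-printed slides; binding of probe to printed compounds measured as 667 nm fluorescence plus signal to noise.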 The note with it: higher = more signal, called active from +8 up or from −8 down.
The nature of test [2]: small-molecule binders of probe aNOTCH3, primary screen, biochemical, small-molecule microarray, 635/667 nm fluorescence (AID 1120).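 Also: probe is a biotin-tagged antibody raised against NOTCH3 rather than NOTCH3 protein; score merges spot fluorescence near 667 nm with spot signal to noise.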 The note with it: higher = more signal.
Test [3] can be described thus: small-molecule binders of probe aNOTCH2, primary screen, biochemical, small-molecule microarray, 635/667 nm fluorescence (AID 1121).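 Also: score merges feature fluorescence read at 667 nm with its signal to noise.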 Particulars: higher = more signal.
Test [4] deals with Carbonic anhydrase 2 (Homo sapiens) (UniProt P00918). As to the kind of experiment: CAII small-molecule binders, profiling panel, biochemical, small-molecule microarray, Alexa647-labelled CAII (AID 1122). Particulars: CAII-A647 binding fluorescence, higher = more signal.
A short description of test [5]: COS7 lysate on small-molecule microarray, probe aHis, 635 nm (AID 1123).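 Also: z-score combines 667nm fluorescence intensity with signal-to-noise per printed compound spot.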 Particulars: COS7 cell lysate, fluorescence, higher = more signal.
Test [6] is described as follows: compound binding in COS7 lysate, probe aLAP1, primary screen, cell lysate, small-molecule microarray (AID 1124).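 Also: lysate comes from COS7 cells expressing LAP1 and is applied at 0.3 µg/mL; score merges spot fluorescence near 667 nm with signal-to-noise over triplicate slides.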 Particulars: probe aLAP1, fluorescence, higher = more signal.
Another test concerns Sam68 (KHDRBS1). As to the kind of experiment: Sam68 small-molecule binders, primary screen, biochemical, small-molecule microarray, 635 nm fluorescence (AID 1125).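 Also: score merges 667 nm channel intensity with signal to noise over triplicate slides.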 Particulars: small-molecule microarray binding, higher = more signal.
Test [7] deals with Chordin-like protein 2 (CHRDL2). As to the kind of experiment: CHRDL2 small-molecule binders, primary screen, biochemical, small-molecule microarray, 635 nm fluorescence (AID 1126).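 Also: printed compound slides probed with Chrdl2 protein at 4 µg/mL for 1 h at 4 C; score merges 667 nm emission intensity with signal to noise over three replicate slides.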 Particulars: small-molecule microarray binding, fluorescence 635 nm; higher = more signal.
For test [8], the target named is Concanavalin-A (Canavalia ensiformis) (UniProt P02866). As to the kind of experiment: ConA small-molecule binders, primary screen, artefact control for SMM control protein annotation, biochemical, small-molecule microarray, Alexa647 label, 635 nm (AID 1127).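 Also: z combines 667 nm emission intensity with signal-to-noise across three replicate slides.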 Particulars: ConA-A647 binding fluorescence, higher = more signal.
The nature of test [9]: anti-His antibody binders, primary screen, artefact control for SMM control protein annotation, biochemical, small-molecule microarray, 635 nm fluorescence (AID 1128).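 Also: score merges feature fluorescence with signal-to-noise for each printed compound spot.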 Particulars: anti-His Alexa647 antibody binding, higher = more signal.
For test [10], the system named is Human papillomavirus type 1a E7 protein (residues 1-88). As to the kind of experiment: HPV1a E7 small-molecule binders, primary screen, biochemical, small-molecule microarray, residues 1-88, 635 nm (AID 1129). Particulars: small-molecule microarray binding, fluorescence 635 nm; higher = more signal.
Test [11] deals with Focal adhesion kinase 1 (Homo sapiens) (UniProt Q05397). As to the kind of experiment: small-molecule microarray binders of FAK, primary screen, biochemical, 635/667 nm fluorescence, BSA, DTT (AID 1130).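 Also: composite of spot emission at 667 nm and signal to noise over triplicate slides.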 Particulars: PTK2 binding, 635 nm fluorescence, higher = more signal.
The subject of test [12] is Fibrinogen (Alexa647-labelled). As to the kind of experiment: fibrinogen binders on compound microarrays, profiling panel, artefact control for SMM control-protein annotation, biochemical, small-molecule microarray, 635/667 nm fluorescence (AID 1131).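 Also: z-score merges 667 nm fluorescence with per-spot signal-to-noise over triplicate slides.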 Particulars: fibrinogen-A647 binding fluorescence, higher = more signal.
The target in test [13] is Follistatin (Homo sapiens) (UniProt P19883). As to the kind of experiment: follistatin binders on small-molecule microarrays, primary screen, biochemical, small-molecule microarray, 635/667 nm fluorescence (AID 1132). Particulars: FST binding, 635 nm fluorescence, higher = more signal.
Test [14] has as its target Fibroblast growth factor 2 (Homo sapiens) (UniProt P09038). The test can be described thus: FGF2 binders on small-molecule microarrays, primary screen, biochemical, small-molecule microarray, 635/667 nm fluorescence (AID 1133). The note with it: small-molecule microarray binding, FGF2, fluorescence 635/667; higher = more signal.
A short description of test [15]: mitochondrial membrane potential change in A549 cells, profiling panel, cell-based, JC-1 fluorescence, basal, 24 h, 100 nL (AID 1138).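 Also: A549 lung adenocarcinoma cells under basal conditions with no added stimulus; test concentration not given here.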 The note with it: higher = more signal.
The next test deals with Lefty1. As to the kind of experiment: Lefty1 binders on small-molecule microarrays, primary screen, biochemical, small-molecule microarray, 635/667 nm fluorescence (AID 1139). Particulars: small-molecule microarray binding, fluorescence 635/667; higher = more signal.
In test [16] the test system is wheat germ agglutinin (Triticum aestivum), Alexa647-labelled. As to the kind of experiment: wheat germ agglutinin binders on compound microarrays, profiling panel, artefact control for SMM control-protein annotation, biochemical, small-molecule microarray, 635/667 nm fluorescence (AID 1140).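 Also: score merges 667 nm feature emission with signal to noise over triplicate slides.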 Particulars: WGA-A647 binding, 635 nm fluorescence, higher = more signal.
For test [17], the target named is Luciferin 4-monooxygenase (Photinus pyralis) (UniProt P08659). The test can be described thus: firefly luciferase enzyme inhibitors, primary screen, biochemical, luminescence, purified enzyme, 2006 set (AID 1141).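 Also: cell-free assay with purified firefly luciferase at 100 ng per well in PBS; test concentration not given here.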 Particulars: SteadyGlo luminescence, 30 min, higher = more signal, called active from +8 up or from −8 down.

Each structure is given as a SMILES string. Active and inactive are the calls of the source.

Chain of Fibroblast growth factor 2 (Homo sapiens) (P09038 whole entry, looked up): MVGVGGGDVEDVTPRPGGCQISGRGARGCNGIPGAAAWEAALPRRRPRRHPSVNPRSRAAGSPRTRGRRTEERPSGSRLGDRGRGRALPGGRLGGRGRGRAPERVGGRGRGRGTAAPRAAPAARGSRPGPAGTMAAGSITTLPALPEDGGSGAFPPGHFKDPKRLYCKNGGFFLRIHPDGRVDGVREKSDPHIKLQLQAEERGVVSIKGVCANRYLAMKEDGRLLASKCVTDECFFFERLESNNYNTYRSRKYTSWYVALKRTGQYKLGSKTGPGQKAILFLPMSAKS
Chain of Follistatin (Homo sapiens) (P19883 whole entry, looked up): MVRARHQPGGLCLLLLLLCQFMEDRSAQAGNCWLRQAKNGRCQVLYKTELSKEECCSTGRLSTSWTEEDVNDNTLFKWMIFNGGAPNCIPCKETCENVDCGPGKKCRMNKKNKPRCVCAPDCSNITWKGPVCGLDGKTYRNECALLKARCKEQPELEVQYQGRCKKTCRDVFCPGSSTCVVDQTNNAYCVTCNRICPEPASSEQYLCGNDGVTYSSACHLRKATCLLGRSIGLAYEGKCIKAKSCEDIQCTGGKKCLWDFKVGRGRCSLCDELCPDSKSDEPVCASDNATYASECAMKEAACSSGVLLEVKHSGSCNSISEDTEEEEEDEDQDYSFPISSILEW
Chain of Concanavalin-A (Canavalia ensiformis) (P02866 whole entry, looked up): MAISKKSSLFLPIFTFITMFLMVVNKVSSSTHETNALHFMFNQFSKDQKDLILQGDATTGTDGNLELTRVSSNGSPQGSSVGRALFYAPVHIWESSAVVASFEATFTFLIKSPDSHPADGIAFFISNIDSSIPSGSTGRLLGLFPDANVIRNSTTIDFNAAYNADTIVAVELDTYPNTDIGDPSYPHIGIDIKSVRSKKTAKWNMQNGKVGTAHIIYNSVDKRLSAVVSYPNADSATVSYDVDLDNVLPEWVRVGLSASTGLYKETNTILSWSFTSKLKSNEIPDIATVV
Chain of Albumin (Bos taurus) (P02769 whole entry, looked up): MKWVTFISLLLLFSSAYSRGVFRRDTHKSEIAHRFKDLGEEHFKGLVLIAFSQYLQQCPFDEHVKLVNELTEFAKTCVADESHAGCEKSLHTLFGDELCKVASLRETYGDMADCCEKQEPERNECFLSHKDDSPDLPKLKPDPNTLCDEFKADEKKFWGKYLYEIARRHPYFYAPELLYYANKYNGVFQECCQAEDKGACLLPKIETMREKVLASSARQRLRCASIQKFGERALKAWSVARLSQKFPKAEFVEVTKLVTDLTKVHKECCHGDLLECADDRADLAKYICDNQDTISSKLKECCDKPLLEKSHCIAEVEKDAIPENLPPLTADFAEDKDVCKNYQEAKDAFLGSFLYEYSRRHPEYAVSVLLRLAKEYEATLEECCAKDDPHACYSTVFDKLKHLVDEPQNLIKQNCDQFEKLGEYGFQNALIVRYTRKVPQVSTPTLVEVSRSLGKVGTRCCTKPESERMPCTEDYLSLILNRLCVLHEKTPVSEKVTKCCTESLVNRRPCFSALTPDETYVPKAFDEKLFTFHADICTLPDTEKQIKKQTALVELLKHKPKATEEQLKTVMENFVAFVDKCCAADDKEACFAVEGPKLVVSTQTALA
Chain of Focal adhesion kinase 1 (Homo sapiens) (Q05397 whole entry, looked up): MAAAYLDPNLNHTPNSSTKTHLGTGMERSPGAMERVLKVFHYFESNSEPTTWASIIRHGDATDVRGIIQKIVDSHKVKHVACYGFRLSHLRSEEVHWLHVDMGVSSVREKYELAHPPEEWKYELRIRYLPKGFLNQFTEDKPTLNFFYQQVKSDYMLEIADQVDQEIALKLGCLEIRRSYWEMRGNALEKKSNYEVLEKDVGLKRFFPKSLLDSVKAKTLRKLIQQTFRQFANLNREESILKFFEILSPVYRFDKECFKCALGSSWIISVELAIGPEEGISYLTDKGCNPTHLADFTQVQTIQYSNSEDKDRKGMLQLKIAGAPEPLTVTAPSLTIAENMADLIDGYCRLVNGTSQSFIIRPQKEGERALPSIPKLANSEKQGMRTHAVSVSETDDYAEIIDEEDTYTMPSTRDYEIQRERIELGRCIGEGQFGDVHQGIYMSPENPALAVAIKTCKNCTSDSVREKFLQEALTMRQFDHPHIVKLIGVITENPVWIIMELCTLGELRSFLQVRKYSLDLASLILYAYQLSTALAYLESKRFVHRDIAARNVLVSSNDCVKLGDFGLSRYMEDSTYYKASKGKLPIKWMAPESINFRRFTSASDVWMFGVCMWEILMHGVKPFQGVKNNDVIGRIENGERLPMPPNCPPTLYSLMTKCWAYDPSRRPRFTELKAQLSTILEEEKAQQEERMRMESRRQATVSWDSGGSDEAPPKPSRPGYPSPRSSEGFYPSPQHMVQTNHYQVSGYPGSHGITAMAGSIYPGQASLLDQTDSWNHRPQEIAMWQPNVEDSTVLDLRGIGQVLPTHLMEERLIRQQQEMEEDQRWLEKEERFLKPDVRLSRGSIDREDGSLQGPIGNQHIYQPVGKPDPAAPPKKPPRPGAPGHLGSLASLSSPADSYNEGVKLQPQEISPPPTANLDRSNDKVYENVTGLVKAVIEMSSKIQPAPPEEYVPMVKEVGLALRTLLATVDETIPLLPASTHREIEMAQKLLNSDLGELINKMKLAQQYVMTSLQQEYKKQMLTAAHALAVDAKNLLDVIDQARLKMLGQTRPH
Chain of Luciferin 4-monooxygenase (Photinus pyralis) (P08659 whole entry, looked up): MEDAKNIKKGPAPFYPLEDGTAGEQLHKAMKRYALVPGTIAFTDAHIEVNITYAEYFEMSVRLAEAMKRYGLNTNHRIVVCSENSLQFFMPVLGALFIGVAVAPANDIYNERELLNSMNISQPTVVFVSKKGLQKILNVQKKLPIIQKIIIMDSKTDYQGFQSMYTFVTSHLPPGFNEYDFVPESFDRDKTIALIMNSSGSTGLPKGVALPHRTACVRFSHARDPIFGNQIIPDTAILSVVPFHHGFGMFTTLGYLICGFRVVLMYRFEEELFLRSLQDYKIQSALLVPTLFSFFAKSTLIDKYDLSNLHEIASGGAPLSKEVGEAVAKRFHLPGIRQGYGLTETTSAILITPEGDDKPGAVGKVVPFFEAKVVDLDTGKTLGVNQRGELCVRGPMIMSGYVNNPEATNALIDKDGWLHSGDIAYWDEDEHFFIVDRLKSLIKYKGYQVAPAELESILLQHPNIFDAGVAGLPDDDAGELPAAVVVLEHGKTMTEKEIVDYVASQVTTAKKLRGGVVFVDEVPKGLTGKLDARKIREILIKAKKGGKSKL

Take `CCOC(=O)C[C@H]1[C@H](OC(=O)Cc2ccc3c(c2)OCO3)[C@@H](NC(=O)c2ccc3ccccc3n2)c2cc(OCCCO)ccc2N1C(=O)c1ccccc1`: the composite z-score with Albumin (Bos taurus) is -0.233; in [2], -0.124; in [3], -0.18; in [4], 0.0645; in [5], 0.109; in test [6], -0.115. Besides, the composite z-score was 0.416 in the test on Sam68 (KHDRBS1); 0.528 in test [7]; 0.321 in [8]; -0.0867 in test [9]; 0.381 in [10]; -0.0076 in test [11]. In addition, the composite z-score in [12] came out at 0.364; in test [13] it was 0.803; in test [14], 0.902; with Lefty1 it was 0.755; in test [16] it was 0.326. Moreover, the composite Z-score in [1] was 0.221 (inactive). The z-score in test [15] is 2.23; in test [17], -0.992 (inactive).

As to `Cc1ccc(S[C@]2(C(=O)NCCN3CCOCC3)CC(=O)N(Cc3ccccc3Cl)[C@@H]2c2ccc(CO)cc2I)cc1`, the composite z-score came to 0.243 with Albumin (Bos taurus); 0.0226 in test [2]; 0.584 in [3]; 0.805 in test [4]; 2.75 in test [5]; 1.49 in test [6]. Also, the composite z-score with Sam68 (KHDRBS1) is 0.653; in test [7], -0.35; in test [8], -0.763; in [9], -0.882; in test [10], -0.227; in test [11], 1.09. Also, the composite z-score was -0.646 in [12]; -0.349 in test [13]; 0.388 in [14]; -1.57 with Lefty1; 0.498 in test [16]. The composite Z-score in test [1] is 0.555 (inactive). Also, the values for the z-score in test [15] and in test [17] were 1.08 and -0.43 (inactive), respectively.

For the compound `COc1ccc(C#Cc2ccc3c(c2)[C@]2(C(=O)N3)[C@H](c3ccc(O)cc3)N3[C@H](c4ccccc4)[C@H](c4ccccc4)OC(=O)[C@H]3[C@@H]2C(=O)Nc2nc3ccccc3s2)cc1`, the composite z-score with Albumin (Bos taurus) was 0.67; in [2] it was -0.014; in test [3], 0.117; in test [4] it was 0.61; in [5], 2.47; in test [6], 0.98. For the same compound, the composite z-score in the test on Sam68 (KHDRBS1) is 1.29; in [7], 0.428; in [8] it was 1.08; in [9] it was 0.269; in test [10], 1.25; in test [11], 0.359. For the same compound, the composite z-score in [12] worked out at 0.983; in test [13], 1.29; in test [14] it was 0.964; in the test with Lefty1 it was 0.882; in [16], 0.768. Besides, in test [1], the composite Z-score is 0.276 (inactive). The values for the z-score in test [15] and in test [17] were -2.1 and -1.28 (inactive), respectively.

With `COC(=O)C1=CC(CCCO)=CC(c2cccs2)N(Cc2cccc(OC(F)(F)F)c2)C=C1C(=O)OC` (stereo not given), the composite z-score in the test with Albumin (Bos taurus) is 0.935; in test [2], 0.208; in test [3], 0.224; in test [4], 0.834; in [5] it was 1.93; in test [6], 0.718. Further, the composite z-score is 1.3 in the test with Sam68 (KHDRBS1); -0.413 in test [7]; 1.13 in [8]; 1.51 in test [9]; 1.23 in test [10]; 2.18 in test [11]. Further, the composite z-score in [12] was 0.972; in test [13] it was 1.23; in test [14], -0.141; with Lefty1 it was 0.233; in test [16], 1.13. The composite Z-score in test [1] was 0.387 (inactive). Besides, the z-score in test [15] is 1.87; in test [17] it was -1.41 (inactive).

Take `CC1CC/C=C\[C@H]2OC34C=CCN(Cc5ccccc5)C(=O)[C@H]3N(C(CO)C(C)C)C(=O)[C@@H]4C2C(=O)O1` (stereo not given in full): the composite z-score is -1.39 with Albumin (Bos taurus); 0.0666 in test [2]; -0.0418 in test [3]; 0.821 in test [4]; 0.152 in test [5]; 0.219 in test [6]. The composite z-score with Sam68 (KHDRBS1) was -0.271; in test [7], -0.398; in test [8], -0.355; in test [9], -0.696; in test [10], -1.03; in [11] it was -0.475. For the same compound, the composite z-score is -0.798 in test [12]; -0.528 in [13]; -0.81 in test [14]; -0.722 in the test with Lefty1; 0.389 in test [16]. For the same compound, the composite Z-score in [1] was -0.263 (inactive). Moreover, the z-score in test [15] is 1.32; in test [17], -1.15 (inactive).
